Results as given in PubChem BioAssay (NCATS).
Inconclusive results are not listed. The source made the active and inactive calls. Unless noted, the call rests on the fitted dose curve; in most records, active means well fitted curve in either direction with a large enough effect (not every such curve was filed as active); inconclusive means small, poorly fitted or top-dose-only effect, or another doubt; inactive means flat fitted curve, though single readings scatter.

Key:
[1] = target: Lysosomal acid glucosylceramidase (Homo sapiens) (UniProt P04062); assay: Glucocerebrosidase-p2 (AID 348; in the data active means potency below about 10 µM; further: potency means the concentration at half of the fitted maximal effect); conditions: purified GBA, blue fluorogenic substrate, 40 min
Method in brief: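 Compounds titrated from 0.6 nM upwards against 0.2 nM enzyme in pH 5.9 citric acid/KH2PO4, taurocholate, tween-20; blue fluorogenic substrate 80 uM, 40 min room temperature, stopped and read Ex 365/Em 440 for AC50.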

[2] = AP1 Signaling Pathway (AID 357); conditions: ME-180 AP-1-bla reporter, EGF-induced, beta-lactamase ratio, 5 h; at 7.69 µM (top of the series) unless noted;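 further: ME-180 reporter cells stimulated with EGF at its EC50 level; on the % scale 0 is the no-effect control and ±100 the full control effect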
Method in brief: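 Cells are seeded overnight, exposed to compound titrations and an EC50 level of EGF for 5 hours at 37 °C, then loaded with CCF4 dye for 2.5 hours. Beta-lactamase activity under the AP-1 element is read as a blue/green ratio.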

[3] = NFAT Signaling Pathway (AID 444); conditions: Jurkat NFAT-bla M1, carbachol, beta-lactamase ratio, 5 h; at 7.69 µM (top of the series) unless noted;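 further: carbachol stimulus at about its EC50 of 1 µM final; on the % scale 0 is the no-effect control and ±100 the full control effect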
Method in brief: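 Jurkat cells carrying an NFAT-driven β-lactamase reporter and co-transfected muscarinic M1 receptor were treated with compound plus carbachol (1 uM final, an EC50 level) for 5 h at 37 °C. CCF4 loading followed for 1 h at RT; 460/530 nm ratio gave %activity.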

[4] = Stat Signaling Pathway (AID 446); conditions: ME-180 SIE beta-lactamase reporter, IL-6 stimulated, 5 h; at 7.69 µM (top of the series) unless noted;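 further: ME-180 cervical cancer cells given 40 pM IL-6 alongside compound; SIE-controlled beta-lactamase reporter measured as 460/530 nm FRET emission ratio; on the % scale 0 is the no-effect control and ±100 the full control effect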
Method in brief: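 ME-180 SIE-bla cells; overnight plating; cpd + IL-6 40 pM, 5 h, 37 C; LiveBLAzer 2.5 h RT; 460/530 nm emission ratio. Normalized to 300 pM IL-6 and 125 nM JAK inhibitor controls.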

[5] = target: Glucocorticoid receptor (Homo sapiens) (UniProt P04150); assay: GR-EFC Redistribution (AID 451; calls by dose curve; further: potency means the concentration at half of the fitted maximal effect); conditions: CHO-K1 GR-EFC translocation, beta-gal luminescence, 2 h
Method in brief: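 CHO-K1 cells stably expressing nuclear-localized β-gal enzyme acceptor and GR fused C-terminally to the enzyme donor fragment; ligand-driven nuclear translocation restores β-gal by complementation. Compounds titrated up to 46 uM final, 2 h at 37 °C; luminescence read.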

[6] = target: Mitogen-activated protein kinase 10 (Mus musculus) (UniProt Q61831); assay: JNK3 AlphaScreen Assay (AID 530); conditions: JNK3 lysate, c-Jun phosphorylation; series mostly up to 57.1 µM;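 further: kinase came from lysate of stimulated human HepG2 cells; signal reports phosphorylation of biotinylated GST-cJun 1-79 at Ser73 with 10 µM ATP; on the % scale 0 is the no-effect control and ±100 the full control effect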
Method in brief: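 JNK3 came from HepG2 lysates pre-activated with IL-1beta and TNF-alpha and phosphorylated biotinylated GST-cJun (1-79) at 10 uM ATP, pH 7.6, room temperature. Compounds were titrated. AlphaScreen signal used anti-phospho-cJun (Ser73) antibody.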

[7] = target: 3',5'-cyclic-AMP phosphodiesterase 4B (Homo sapiens) (UniProt Q07343); assay: qHTS Assay for Inhibitors of PDE-IV (AID 607; active means well fitted activation curve with a large enough effect in the main read-out, with a control signal flat, not every such curve was filed as active; further: % of control where 0% means no effect); conditions: HEK293 ACTOne CNG channel cells, membrane potential fluorescence; series mostly up to 22.9 µM
Method in brief: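 ACTOne HEK293 cells carry a modified cAMP-gated CNG channel and express endogenous PDE4; plated 1000 cells/well, compounds up to 22.9 uM final. Membrane-potential dye fluorescence (ex 535/em 590) was read; parental cells received 10 uM forskolin + 100 uM RO 20-1724.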

[8] = Primary qHTS for small molecule stabilizers of the endoplasmic reticulum resident proteome: Secreted ER Calcium Modulated Protein (SERCaMP) assay (AID 1508630; active means well fitted curve in the direction sought with a large enough effect; an effect the other way counts as inactive or inconclusive; further: on the % scale 0 is the no-effect control and ±100 the full control effect); conditions: SH-SY5Y GLuc-SERCaMP (Gaussia luciferase released on ER calcium loss) secretion, thapsigargin, luminescence; series mostly up to 38.4 µM
Method in brief: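 GLuc-SERCaMP-expressing SH-SY5Y cells, pretreated 16 h with compound, are challenged with thapsigargin to empty ER calcium stores; after 4 h, coelenterazine is added directly to the medium and luminescence is imaged.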

[9] = target: Cytochrome P450 3A4 (Homo sapiens) (UniProt P08684); assay: qHTS Assay for Inhibitors and Substrates of Cytochrome P450 3A4 (AID 884; active means well fitted curve in the direction sought with a large enough effect; an effect the other way counts as inactive or inconclusive; further: on the % scale 0 is the no-effect control and ±100 the full control effect; nearly all actives have a fitted effect of over 50% in size); conditions: recombinant CYP3A4, Luciferin-PPXE luminescence; series mostly up to 57.1 µM
Method in brief: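 20 nM human CYP3A4 with 25 uM Luciferin-PPXE (at KM) in 200 mM KPO4, preincubated 10 min with compound; NADPH regeneration started a 60 min RT reaction. Luciferin detected by luminescence, normalized to 57 uM ketoconazole as full inhibition.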

[10] = target: Cytochrome P450 3A4 (Homo sapiens) (UniProt P08684); assay: qHTS Assay for Activators of Cytochrome P450 3A4 (AID 885; active means well fitted curve in the direction sought with a large enough effect; an effect the other way counts as inactive or inconclusive; further: nearly all actives have a fitted effect of over 65% in size); conditions: recombinant CYP3A4, Luciferin-PPXE luminescence, 60 min; series mostly up to 57.1 µM
Method in brief: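 20nM CYP3A4 + 25uM Luciferin-PPXE (=KM), 200mM KPO4; cpd 10 min RT; NADPH regen, 60 min RT; stop w/ detection buffer, 20 min; luminescence. Normalized to 57 uM ketoconazole.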

Lysosomal acid glucosylceramidase (Homo sapiens), sequence (P04062 whole entry, looked up): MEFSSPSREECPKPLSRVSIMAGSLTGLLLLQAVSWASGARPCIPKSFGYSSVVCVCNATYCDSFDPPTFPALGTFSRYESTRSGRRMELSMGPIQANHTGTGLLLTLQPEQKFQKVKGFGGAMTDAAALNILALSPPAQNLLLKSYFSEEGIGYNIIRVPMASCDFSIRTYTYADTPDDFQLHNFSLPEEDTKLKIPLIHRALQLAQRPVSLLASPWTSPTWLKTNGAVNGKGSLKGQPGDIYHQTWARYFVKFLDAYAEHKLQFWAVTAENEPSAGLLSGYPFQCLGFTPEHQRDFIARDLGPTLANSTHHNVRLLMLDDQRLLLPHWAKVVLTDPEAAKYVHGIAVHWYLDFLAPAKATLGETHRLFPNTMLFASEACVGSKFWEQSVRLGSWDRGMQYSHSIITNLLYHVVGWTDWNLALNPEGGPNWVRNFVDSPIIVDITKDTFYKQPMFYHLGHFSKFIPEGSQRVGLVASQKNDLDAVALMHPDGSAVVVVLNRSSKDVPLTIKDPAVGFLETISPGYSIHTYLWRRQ
Glucocorticoid receptor (Homo sapiens), sequence (P04150 whole entry, looked up, the tested form may be a part): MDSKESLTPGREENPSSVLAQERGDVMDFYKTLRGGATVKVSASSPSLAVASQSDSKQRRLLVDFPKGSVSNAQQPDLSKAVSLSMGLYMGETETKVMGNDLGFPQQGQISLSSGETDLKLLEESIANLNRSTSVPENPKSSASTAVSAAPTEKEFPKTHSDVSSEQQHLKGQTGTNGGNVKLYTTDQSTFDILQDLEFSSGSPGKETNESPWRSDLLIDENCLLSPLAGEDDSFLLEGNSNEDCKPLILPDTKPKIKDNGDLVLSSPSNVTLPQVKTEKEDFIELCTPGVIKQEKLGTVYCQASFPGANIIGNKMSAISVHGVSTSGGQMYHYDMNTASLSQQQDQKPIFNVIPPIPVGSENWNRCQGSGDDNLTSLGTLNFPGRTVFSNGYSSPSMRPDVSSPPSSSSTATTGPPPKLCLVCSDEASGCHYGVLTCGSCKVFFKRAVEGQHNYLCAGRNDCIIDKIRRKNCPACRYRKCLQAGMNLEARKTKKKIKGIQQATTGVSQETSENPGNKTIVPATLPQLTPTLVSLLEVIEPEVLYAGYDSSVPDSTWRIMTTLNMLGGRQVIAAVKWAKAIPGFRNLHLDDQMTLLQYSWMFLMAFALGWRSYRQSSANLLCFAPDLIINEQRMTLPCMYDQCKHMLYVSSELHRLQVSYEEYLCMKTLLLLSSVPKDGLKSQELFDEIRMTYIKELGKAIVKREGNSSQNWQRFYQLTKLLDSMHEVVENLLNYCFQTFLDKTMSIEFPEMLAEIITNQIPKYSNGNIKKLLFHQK
Cytochrome P450 3A4 (Homo sapiens), sequence (P08684 whole entry, looked up): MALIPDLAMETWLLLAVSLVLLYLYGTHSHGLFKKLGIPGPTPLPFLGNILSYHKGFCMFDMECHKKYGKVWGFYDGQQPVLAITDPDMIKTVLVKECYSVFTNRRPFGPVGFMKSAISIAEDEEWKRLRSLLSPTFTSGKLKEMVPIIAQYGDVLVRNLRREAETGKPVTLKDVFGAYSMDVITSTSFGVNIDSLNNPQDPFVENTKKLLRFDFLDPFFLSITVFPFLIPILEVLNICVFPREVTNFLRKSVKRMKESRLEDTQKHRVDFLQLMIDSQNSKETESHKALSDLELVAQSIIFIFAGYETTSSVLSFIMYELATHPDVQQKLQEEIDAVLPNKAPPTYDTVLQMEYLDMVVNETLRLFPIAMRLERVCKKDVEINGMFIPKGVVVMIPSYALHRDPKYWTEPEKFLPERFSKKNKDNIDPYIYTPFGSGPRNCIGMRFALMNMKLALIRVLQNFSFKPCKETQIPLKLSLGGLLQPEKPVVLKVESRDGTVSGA
3',5'-cyclic-AMP phosphodiesterase 4B (Homo sapiens), sequence (Q07343 whole entry, looked up): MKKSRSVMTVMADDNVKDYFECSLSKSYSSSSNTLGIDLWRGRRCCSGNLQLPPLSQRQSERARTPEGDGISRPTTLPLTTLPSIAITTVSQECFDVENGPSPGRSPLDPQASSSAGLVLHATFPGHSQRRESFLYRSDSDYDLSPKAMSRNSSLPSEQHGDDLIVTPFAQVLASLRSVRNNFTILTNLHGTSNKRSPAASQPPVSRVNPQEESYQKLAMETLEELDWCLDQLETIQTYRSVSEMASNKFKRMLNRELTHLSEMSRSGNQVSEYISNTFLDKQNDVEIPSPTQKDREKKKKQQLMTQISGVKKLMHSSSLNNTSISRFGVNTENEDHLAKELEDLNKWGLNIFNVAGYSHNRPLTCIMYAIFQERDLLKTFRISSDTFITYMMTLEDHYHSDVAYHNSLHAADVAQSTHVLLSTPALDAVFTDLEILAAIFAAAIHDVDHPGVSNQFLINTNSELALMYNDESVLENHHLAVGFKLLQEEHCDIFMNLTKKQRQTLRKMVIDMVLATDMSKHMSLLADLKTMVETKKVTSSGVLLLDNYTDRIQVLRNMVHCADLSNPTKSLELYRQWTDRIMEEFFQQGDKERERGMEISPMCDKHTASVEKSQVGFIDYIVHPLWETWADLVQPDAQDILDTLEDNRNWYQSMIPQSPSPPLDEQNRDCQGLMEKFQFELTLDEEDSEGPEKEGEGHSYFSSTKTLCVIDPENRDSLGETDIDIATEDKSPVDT

COc1ccc(C(=O)N2CCC[C@@]3(CCN(C)C3)C2)cc1
inactive: Potency [1] > 11.4 µM | activity change, negative = inhibition [2] 10.5% | activity change, negative = inhibition [3] -2.06% | activity, negative = inhibition [4] 1.69% | Potency [5] > 46 µM | Potency [6] | Potency [7] | outcome [8]

O=C(Nc1ccccc1)N1CCC2(CCNCC2)CC1
inactive: Potency [1] > 11.4 µM | activity change, negative = inhibition [2] -1.92% | activity change, negative = inhibition [3] -7.88% | activity, negative = inhibition [4] 10.8% | Potency [5] > 46 µM | Potency [6] | Potency [7] | outcome [8]

COc1ccc(C(=O)N2CCC[C@@]3(CCN(C(=O)Nc4cccc(F)c4)C3)C2)cc1
inactive: Potency [1] > 11.4 µM | activity change, negative = inhibition [2] -10.8% | activity change, negative = inhibition [3] 2.1% | activity, negative = inhibition [4] -4.78% | Potency [5] > 46 µM | Potency [6] | Potency [7] | outcome [8]

O=C(c1csnn1)N1CCC[C@@]2(CCN(c3ccccc3)C2)C1
inactive: Potency [1] > 11.4 µM | activity change, negative = inhibition [2] -5.43% | activity change, negative = inhibition [3] -8.4% | activity, negative = inhibition [4] -7.17% | Potency [5] > 46 µM | Potency [6] | Potency [7] | outcome [8]

COc1ncc2nc(C)c(=O)n(C[C@H]3CCCO3)c2n1
inactive: Potency [1] > 11.4 µM | activity change, negative = inhibition [2] -6.08% | activity change, negative = inhibition [3] -9.08% | activity, negative = inhibition [4] -2.46% | Potency [5] > 46 µM | Potency [6] | Potency [7] | outcome [8]

COc1ccc(C(=O)N2CCC3(CCN(Cc4nccs4)CC3)CC2)cc1
inactive: Potency [1] > 11.4 µM | activity change, negative = inhibition [2] -14.6% | activity change, negative = inhibition [3] -8.01% | activity, negative = inhibition [4] -11.9% | Potency [5] > 46 µM | Potency [6] | Potency [7] | Potency [9] | outcome [8]

COCC(=O)N1CCC2(CC1)CCN(c1ccc(-c3ccccc3)cc1)CC2
inactive: Potency [1] > 11.4 µM | activity change, negative = inhibition [2] -8.62% | activity change, negative = inhibition [3] 2.65% | activity, negative = inhibition [4] -21.1% | Potency [5] > 46 µM | Potency [6] | Potency [7] | Potency [9] | outcome [8]

O=C(c1csnn1)N1CCC[C@@]2(CCN(c3cccc(-c4ccccc4)c3)C2)C1
inactive: Potency [1] > 11.4 µM | activity change, negative = inhibition [2] -28.1% | activity change, negative = inhibition [3] 12.1% | activity, negative = inhibition [4] 6.22% | Potency [5] > 46 µM | Potency [6] | Potency [7] | outcome [8]

COc1ccc(C(=O)N2CCC3(CCN(C(=O)Nc4ccccc4)CC3)CC2)cc1
inactive: Potency [1] > 11.4 µM | activity change, negative = inhibition [2] 0.785% | activity change, negative = inhibition [3] 6.48% | activity, negative = inhibition [4] -6.61% | Potency [5] > 46 µM | Potency [6] | Potency [7] | outcome [8]

Cc1noc(C)c1C(=O)N1CCC2(CCCN(c3ncccn3)C2)CC1
inactive: Potency [1] > 11.4 µM | activity change, negative = inhibition [2] -6.23% | activity change, negative = inhibition [3] 7.66% | activity, negative = inhibition [4] -4.43% | Potency [5] > 46 µM | Potency [6] | Potency [7] | outcome [8]

O=C(c1ccncc1)N1CCC[C@@]2(CCN(Cc3ccccc3)C2)C1
inactive: Potency [1] > 11.4 µM | activity change, negative = inhibition [2] 1% | activity change, negative = inhibition [3] -11.7% | activity, negative = inhibition [4] 7.78% | Potency [5] > 46 µM | Potency [6] | Potency [7] | Potency [10] | outcome [8]

O=C(c1csnn1)N1CCC[C@@]2(CCN(Cc3ccccc3)C2)C1
inactive: Potency [1] > 11.4 µM | activity change, negative = inhibition [2] -14.5% | activity change, negative = inhibition [3] 1.87% | activity, negative = inhibition [4] -1.23% | Potency [5] > 46 µM | Potency [6] | Potency [7] | outcome [8]

N#Cc1ccc(CN2CC3(CCN(C(=O)c4csnn4)CC3)C2)cc1
inactive: Potency [1] > 11.4 µM | activity change, negative = inhibition [2] -0.499% | activity change, negative = inhibition [3] -22.3% | activity, negative = inhibition [4] 5.17% | Potency [5] > 46 µM | Potency [6] | Potency [7] | outcome [8]

O=C(c1ccco1)N1CCC2(CCCN(c3ncccn3)C2)CC1
inactive: Potency [1] > 11.4 µM | activity change, negative = inhibition [2] 3.88% | activity change, negative = inhibition [3] -1.96% | activity, negative = inhibition [4] -7% | Potency [5] > 46 µM | Potency [6] | Potency [7] | outcome [8]
